This is an account of results in PubChem BioAssay (NCI).

The panel holds about 83,000 compounds, 20% with a hit somewhere; the sample as a whole holds those more often.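 Treatment: one concentration, 48 hours, 96-well format. Scoring: percent growth, with anything below 10 considered active.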 Activity calls are given as the source filed them.

The assay deals with SF-295 CNS. The experiment in a line: NCI-60 one-dose screen, 48 h (100 = growth as untreated, 0 = no growth, -100 = all killed). The note with it: 10 µM unless noted.
As to `O=C(Nc1ccc2c(ccn2Cc2ccccn2)c1)c1ccnnc1`, the growth was 94.7% (inactive).
The value for `N#C/C(=C\c1ccc(-c2ccc(Cl)cc2Cl)o1)c1ccc(F)cc1` was 99.8% (inactive); that for `COc1ccc(/C(N)=N/C(N)=N/c2nc3ccccc3s2)cc1` was 52% (inactive); that for `Nc1nc(-c2cccc([N+](=O)[O-])c2)c(N=Nc2ccccc2)s1` was 63% (inactive).
For `CNC(=O)c1cc(Oc2ccc3nc(NC(=O)c4cc(N5CCOCC5)cc(C(F)(F)F)c4)sc3c2)ccn1`, the growth is 44.6% (inactive).
As for `C=C(C)[C@@H]1CC[C@]2(COP(=O)(OCC)OCC)CC[C@]3(C)[C@H](CC[C@@H]4[C@@]5(C)CCCNC(C)(C)[C@@H]5CC[C@]43C)[C@@H]12`, the growth was 19.8% (inactive).
The value for `CCCn1cnc2c(c1=N)C(c1ccc(F)cc1)c1sc3c(CC)cccc3c1O2` (stereo not drawn) was 7.42% (active); that for `CC1(C)[C@@H](O)CC[C@]2(C)[C@H]3CC[C@@H]4[C@H]5[C@H](C(=O)/C=C\c6ccc([N+](=O)[O-])cc6)CC[C@]5(O)CC[C@@]4(C)[C@]3(C)CC[C@@H]12` was 79.5% (inactive).
As to `c1cc(-c2nc3ccc4[nH]ncc4c3c3c2CCCC3)[nH]n1`, the growth is 67.5% (inactive).
Regarding `O=C(CSc1nc2ccccc2c(=O)n1-c1ccccc1)Nc1ccc(-c2nc3ccc([N+](=O)[O-])cc3[nH]2)cc1`, the growth was 103% (inactive).
For `C[C@@H](Nc1ncnc2ccc(-c3cnc(Cl)c(NS(C)(=O)=O)c3)cc12)c1ccccc1`, the growth was 46% (inactive).
`CC(=O)Nc1cccc(Nc2nc(N[C@H](C)c3ccccc3)c3ccccc3n2)c1`: the growth is 42.3% (inactive).
The value for `COc1cc(-c2nn(C(C)(C)C)cc2-c2ccnc(NCCCNS(=O)(=O)c3cccc(F)c3)n2)ccc1Cl` was 83.7% (inactive); that for `Cc1ccc2c(c1)C(=O)/C(=C/c1cccc(F)c1)S2` was 105% (inactive); that for `CCCC(=O)NC(c1cccnc1)c1cc(C(C)(C)C)c2cccnc2c1O` (stereo not drawn) was 17% (inactive).
For `CCN(CC)CCn1c2ccc(O)cc2c2sc3cc(OC)ccc3c(=O)c21`, the growth is 13.9% (inactive).
For `Cn1cc(-c2nc(N)nnc2-c2c[nH]c3ccccc23)c2cc(Br)ccc21`, the growth is -7.74% (active).
Consider `C=C(C)[C@@H]1CC[C@]2(COCCCNCCC#N)CC[C@]3(C)[C@H](CC[C@@H]4[C@@]5(C)CC[C@H](OCCCNCCC#N)C(C)(C)[C@@H]5CC[C@]43C)[C@@H]12`, for which the growth is 55.9% (inactive).
Regarding `CCNC(=O)N1CCc2cc(OC)c(OCCc3ccc(OC)c(N)c3)cc2C1c1ccc(C)cc1C` (stereo not drawn), the growth is 16.1% (inactive).
For the compound `CC1(C)CC[C@]2(C(=O)N3CCOCC3)CC[C@]3(C)C(=CC[C@@H]4[C@@]5(C)C/C(=C/c6ccccn6)C(=O)C(C)(C)[C@@H]5CC[C@]43C)[C@@H]2C1`, the growth is 75.1% (inactive).
Consider `O=C(Nc1nc2ccc([N+](=O)[O-])cc2s1)Nc1ccccc1Br`, for which the growth is 38.1% (inactive).
For `CC1=N[C@@H]2CN(C(=O)OC(C)(C)C)C[C@@H]2n2c1cc1ccccc1c2=O` the value was 108% (inactive); for `Cc1[nH]c(C(=O)Nc2ccccc2OCc2cccc(C(=O)N3CCC[C@@H](N)C3)c2)c(Cl)c1Cl`, -91.7% (active); for `Cc1cc(-c2ccc(Cl)cc2)n(Cc2nnc(SCC(=O)Nc3ccc(S(N)(=O)=O)cc3)n2-c2ccc([N+](=O)[O-])cc2)n1`, 73.4% (inactive).
For `Cc1c(F)cc(C(N)=O)cc1NCC(=O)Nc1ccc([N+](=O)[O-])cc1` the value was 93.6% (inactive); for `COc1cc(-c2ccc3ncnc(NCc4ccccc4)c3c2)cnc1OC`, 55.1% (inactive); for `CCNC(=O)N1CCc2cc(OC)c(OCCc3ccc(OC)c(N)c3)cc2C1c1cc(C)c(C)cc1C` (stereo not drawn), 18.3% (inactive).
For `O=C1[C@H]2Cc3c([nH]c4ccccc34)[C@@H](c3ccc(Br)cc3)N2C(=O)CN1C1CCN(CC2CCCCC2)CC1` the value was -61.5% (active); for `COC(=O)c1ccc(NC2=C/C(=N/S(=O)(=O)c3ccc(C(=O)O)cc3)c3ccccc3C2=O)cc1`, 91.5% (inactive); for `COc1ccc(CCOc2cc3c(cc2OC)CCN(C(=O)NCc2cocn2)C3c2ccc(C)cc2C)cc1` (stereo not drawn), 12.8% (inactive).
Consider `Cc1ccc(C(=O)NN2C(=O)/C(=C/C=C/c3ccco3)SC2=S)cc1`, for which the growth is 102% (inactive).
For `COc1ccc(/C=C/C(=O)c2cccc(NC(=O)CSc3nc4ccccc4c(=O)n3-c3ccccc3)c2)cc1OC` the value was 103% (inactive).
On to `C[C@H]1c2[nH]c3ccccc3c2C[C@H]2C(=O)N(CCCCCCC(=O)NO)CC(=O)N21`, for which the growth was 93.6% (inactive).
For `C=CCOc1cccc(/C=C2\SC(=S)N(C3CC(=O)N(c4ccc(Br)cc4)C3=O)C2=O)c1` (stereo not drawn) the value was 97.8% (inactive).
For `CC(C)(C)c1ccc(-c2nnc(-c3nc4ccccc4nc3Cl)o2)cc1` the value was 103% (inactive).
Take `Nc1nc(-c2cccc([N+](=O)[O-])c2)c(N=Nc2ccc(Br)cc2)s1`: the growth was -65.4% (active).
For the compound `CCNC(=O)N1CCc2cc(OC)c(OCCc3ccc(OC)cc3)cc2C1c1ccc(OC)cc1C` (stereo not drawn), the growth was 10.6% (inactive).
As to `COc1ccc(-c2nc(C(Cl)Cl)nc3cc(-c4ccccc4)nn23)cc1`, the growth is 9.62% (active).
